Format in all cases: functional
In test [1] the target is Solute carrier family 2, facilitated glucose transporter member 1 (Homo sapiens) (UniProt P11166). Description: ST_JUDE_LEISH: Cytotoxicity at 2uM final concentration against transgenic Leishmania Mexicana promastigotes LmGLUT1 that are glucose transport deficient and complemented with the human glucose transporter GLUT1. Activity is measured by DNA content using SYBR green in vitro.

For test [2], the target named is Hexose transporter 1 (Plasmodium falciparum) (UniProt O97467). Description: ST_JUDE_LEISH: Cytotoxicity at 2uM final concentration against transgenic Leishmania Mexicana promastigotes LmPfHT that are glucose transport deficient and complemented with the Plasmodium falciparum hexose transporter. Activity is measured by DNA content using SYBR green in vitro.
For test [3], the target named is Glucose transporter (Leishmania mexicana) (UniProt O61059). Description: ST_JUDE_LEISH: Cytotoxicity at 2uM final concentration against transgenic Leishmania Mexicana promastigotes LmGT2 that are glucose transport deficient and complemented with the L. Mexicana glucose transporter 2. Activity is measured by DNA content using SYBR green in vitro.

By inhibition is commonly meant the drop in the measured response relative to a control, in per cent.

Chain of Solute carrier family 2, facilitated glucose transporter member 1 (Homo sapiens) (P11166 whole entry): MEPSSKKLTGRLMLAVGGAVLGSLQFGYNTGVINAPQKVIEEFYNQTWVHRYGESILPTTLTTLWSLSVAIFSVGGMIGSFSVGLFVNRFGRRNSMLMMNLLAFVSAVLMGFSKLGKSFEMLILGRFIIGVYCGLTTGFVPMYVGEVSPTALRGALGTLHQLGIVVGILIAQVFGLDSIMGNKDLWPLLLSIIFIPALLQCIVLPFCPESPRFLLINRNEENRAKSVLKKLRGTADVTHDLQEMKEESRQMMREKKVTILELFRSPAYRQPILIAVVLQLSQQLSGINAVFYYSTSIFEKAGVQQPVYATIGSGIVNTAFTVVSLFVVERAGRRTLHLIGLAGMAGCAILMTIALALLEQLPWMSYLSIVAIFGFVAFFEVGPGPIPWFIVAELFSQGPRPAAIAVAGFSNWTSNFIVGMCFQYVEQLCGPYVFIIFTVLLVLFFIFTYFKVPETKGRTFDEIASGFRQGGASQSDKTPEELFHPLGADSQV

Take `CN(Cc1cccc(F)c1)C1CCN(c2cc(NC(=O)c3cccc(F)c3)ccn2)CC1`: the inhibition in test [1] was found to be 3.06%; in test [2], 3.18%; in test [3], 2.7%.
On the same counts, the results for `Cn1c(=O)c(-c2c(Cl)cccc2Cl)cc2cnc(Nc3ccc(N4CCOCC4)cc3)nc21` are 34.6%, 41% and 11.6%.
For `Cc1c(CCC#N)c(NCc2ccccc2)n2c(nc3ccccc32)c1C#N`, in that order: 1.13%, 0.53% and -0.97%.
Take `CC(C)Cn1ccc2c3c(N)nc(N)nc3ccc21`: the results for the inhibition in test [1], in test [2] and in test [3] were 27.1%, 47.5% and 17%, respectively.
Turning to `COc1ccccc1NC(=S)N/N=C/c1ccc(O)cc1O`, the inhibition in test [1] is 1.28%; in test [2] it was 6.07%; in test [3], 0.42%.
As for `COCCNc1nc(N2CCC(CNC(=O)c3ccc(-c4ccc(C(=O)N(C)C)cc4C)cc3)CC2)nc2cc(OC)c(OC)cc12`, the inhibition was -0.42% in test [1], 1.09% in test [2] and 1.17% in test [3].
As to `CC(C)NCc1ccc(-c2ccc(-c3nc4cc(F)ccc4[nH]3)cc2)cc1`, the values for the inhibition in test [1], in test [2] and in test [3] were 7.9%, 8.81% and 6.75%, respectively.
For the compound `CC(C(=O)OCCOCn1cnc2c(=O)[nH]c(N)nc21)N(C)C(=O)OC(C)(C)C` (stereo not drawn), the figures for the inhibition in test [1], in test [2] and in test [3] were -2.44%, -1.51% and -3.59%, respectively.
Take `Cc1cccc2nc(-c3ccc(-c4cccc(CN5CCN(c6ccncc6)CC5)c4)s3)[nH]c12`: the inhibition in test [1] is 4.03%; in test [2] it was 2.05%; in test [3], 0.33%.
For `COc1ccc2c(=NN=C(C)c3ccccn3)cc(C)[nH]c2c1`, the inhibition in test [1] came to 5.68%; in test [2], 9.51%; in test [3], 4.08%.
On the same counts, the results for `N=C(N)Nc1nc(-c2ccc(NCc3ccc(CNc4cccc(-c5csc(NC(=N)N)n5)c4)cc3)cc2)cs1` are 0.36%, 1.69% and 1.12%.
Regarding `N#Cc1cccc(CNC(=O)c2cccc(Nc3ccnc4ccc(F)cc34)c2)c1`, the inhibition is -0.1% in test [1], 1.25% in test [2] and 0.82% in test [3].
On to `CN1CCC(N(Cc2ccc(-c3ccc(Cl)cc3)cc2)C(=O)Cn2c(CCc3cccc(F)c3F)cc(=O)c3ccccc32)CC1`, for which the inhibition in test [1] turned out to be 8.97%; in test [2], 3.73%; in test [3] it was 8.07%.
Take `CCNc1cc(C(=O)N[C@@H](Cc2ccccc2)[C@H](O)CNC2CCC(F)(F)CC2)c(F)c(N2CCCCS2(=O)=O)c1`: the inhibition in test [1] is -0.9%; in test [2], -1.47%; in test [3], -1.39%.
With `COc1cc(Nc2nccc(N3CCC(NC(=O)C4COc5ccccc5O4)C3)n2)cc(OC)c1OC` (stereo not drawn), the inhibition turned out to be 2.77% in test [1], 1.3% in test [2] and 2.12% in test [3].
In the case of `CCN1CCC(N(Cc2ccc(-c3ccc(C(F)(F)F)s3)cc2)C(=O)Cn2c(CCc3cccc(F)c3F)nc(=O)c3ccccc32)CC1`, the inhibition in test [1] came out at 6.57%; in test [2] it was 5.93%; in test [3], 5.76%.
On the same counts, the results for `Clc1ccc(-c2cc(-c3csc(NCCN4CCOCC4)n3)on2)c(Cl)c1` are 12.4%, 9.19% and 10.6%.
On to `O=C(Nc1ccc(N2CCCN(Cc3cccc(F)c3)CC2)cc1)c1ccc(F)cc1`, for which the inhibition in test [1] came to 4.73%; in test [2], 5.55%; in test [3], 5.51%.
Consider `Cc1cnc(N2CCN(CC3CCN(C)CC3)CC2)nc1Oc1ccc(-n2ccnc2)cc1`, for which the inhibition in test [1] came to 4.68%; in test [2], 3.96%; in test [3], 2.78%.
For the compound `COc1cc2c(C3CCN(CC4CCN(C(=O)/C=C/c5ccc(Cl)c(Cl)c5)CC4)CC3)c[nH]c2cn1`, the inhibition was 2.4% in test [1], -0.95% in test [2] and -0.88% in test [3].
Regarding `CC(C)C1C(O)=C(c2ccc3ccccc3c2)C(=O)N1Cc1ccsc1` (stereo not drawn), the inhibition was 4.27% in test [1], 5.59% in test [2] and 2.54% in test [3].
Consider `COc1ccc(CCn2c(=N)c(C(=O)NCc3ccccc3)cc3c(=O)n4cccc(C)c4nc32)cc1`, for which the inhibition in test [1] was found to be 12.7%; in test [2], 13.6%; in test [3], 7.48%.
In the case of `CN(C)c1ccc(NC(=O)Nc2ccnc3ccccc23)cc1Br`, the figures for the inhibition in test [1], in test [2] and in test [3] were 8.81%, 8.16% and 6.85%, respectively.
Turning to `Cc1nc(C)c(C2CCC(c3ccc(Cl)cc3)CC2)c(O)c1Cl` (stereo not drawn), the inhibition in test [1] is 5.98%; in test [2], 56.3%; in test [3], -0.48%.
As to `Cc1ccc2c(Cl)c(C(=O)N3CCCc4ccccc43)sc2c1`, the inhibition in test [1] was 5.28%; in test [2] it was 3.86%; in test [3], 3.16%.
As for `CCCC1(NC[C@@H](O)[C@H](Cc2ccccc2)NC(=O)c2cc(NCC)cc(N3CCCCS3(=O)=O)c2)CCCC1`, the values for the inhibition in test [1], in test [2] and in test [3] were 4.97%, 5.31% and 3.48%, respectively.
For the compound `N#Cc1ccc2c(c1)CCN(CCC1CCC(NC(=O)/C=C/c3ccc(Cl)c(Cl)c3)CC1)CC2` (stereo not drawn), the results for the inhibition in test [1], in test [2] and in test [3] were 9.87%, 13.1% and 6.83%, respectively.
On the same counts, the results for `CC(C)(CNCc1cccc(Oc2ccccc2)c1)c1nc(-c2ccnc(N)n2)c(-c2ccc(Cl)c(O)c2)[nH]1` are -0.85%, -0.2% and -0.78%.
Take `Nc1cc(/C=C/c2ccc([N+](=O)[O-])o2)nc2ccccc12`: the inhibition was 104% in test [1], 104% in test [2] and 101% in test [3].
On to `CCCCCNc1nc2nc(N)nc(N)c2nc1-c1ccccc1`, for which the inhibition is 7.52% in test [1], 9.23% in test [2] and 0.23% in test [3].
Regarding `CC1(C)[C@H]2CC[C@@H](CNc3nc(NCCc4c[nH]cn4)nc(Nc4ccc5c(c4)OCO5)n3)[C@@H]1C2`, the figures for the inhibition in test [1], in test [2] and in test [3] were 2.49%, 0.99% and 0.68%, respectively.
For `Cc1ccc(NC(=O)c2cn(-c3ccccc3)nc2-c2ccc(F)cc2)cc1[N+](=O)[O-]`, the results for the inhibition in test [1], in test [2] and in test [3] were 4.38%, 3.28% and 1.86%, respectively.
For the compound `CC(C)Sc1nc2c(c(=O)n1CCc1ccccc1)C1(CCCC1)Cc1ccccc1-2`, the results for the inhibition in test [1], in test [2] and in test [3] were 1.78%, 2.51% and 2.88%, respectively.
For the compound `Cc1cc(NCCC(=O)Nc2ccccc2)nc(NCCOc2ccccc2)n1`, the inhibition in test [1] was -0.01%; in test [2], -0.67%; in test [3] it was -1.58%.
Consider `Cc1cc(C(F)(F)F)n2nc(C(=O)N(Cc3cncn3Cc3ccccc3F)CC3CC3)cc2n1`, for which the inhibition is -1.46% in test [1], -0.8% in test [2] and -0.18% in test [3].
As to `CN(C)CCNCc1cccc(-c2ccc3c(Nc4ccc(Oc5ccccn5)cc4)ccnc3c2)c1`, the inhibition was determined as 0.48% in test [1], 1.4% in test [2] and 0.21% in test [3].

Source of the values: ChEMBL document CHEMBL3433997, “St. Jude Leishmania screening dataset” (2016).
